Compound activity from PubChem.
PGC1a acetyl inh = inhibitors of PGC1a acetylation signal, primary screen, cell-based, U2OS, AlphaScreen, inhibitor mode. inhibition, % at 15.6 µM. AlphaScreen anti-acetyl-lysine; with virally co-expressed GCN5 acetyltransferase. hit rate 0.17% among 350,000;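 active = every replicate shows inhibition of at least 40%; inconclusive = mean inhibition at least 40% but some replicate below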
INS-1E GSIS act = GLuc luminescence reporter in INS-1E cells, primary screen for activators of glucose-dependent secretion of insulin | INS-1E GLuc reporter insulin secretion, 2-3 h | activation, % at 16.6 µM | hit rate 0.61% among 370,000 | AID 743287, 2014;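 active = lowest replicate activation of at least 40%, so every replicate reaches that level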
Ecoli rRNA inh = reduced GFP signal of wild-type E. coli, primary screen, bacterial rRNA inhibitor project, GFP/RFP fluorescence, OD600, single point | hit rate 1.6% among 350,000 | GFP signal change (wild-type ribosome), % (no concentration beside the values) | E. coli WT GFP vs humanized-ribosome RFP mutants, 24 h; active compounds read low; DMSO median 0, no signal -100;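 active = significant combined selectivity score with lowered wild-type GFP, culture density cut under 30%, mutant RFP and density less affected; inactive = any of these conditions unmet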
CaV13 ICDI inh = Primary screen for inhibitors of IQ motif and Ca2+-dependent inactivation inhibitor domain binding in CACNA1D, Förster resonance energy transfer in living cells, …. HEK cells, CFP/YFP FRET ICDI-IQ, plate reader, 10 min; percent FRET-ratio fall versus neutral wells. inhibition, % at 12.3 µM. hit rate 0.098% among 340,000;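 active = mean replicate inhibition of at least 30% and at least 1% of replicates passing that level; inconclusive = only one of the two criteria is met; inactive = neither criterion is met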
ERAP1 HTS inh = human ERAP1 aminopeptidase inhibitors, primary screen, biochemical, single point, plate reader; AID 652197, 2013; recombinant ERAP1, Leu-AMC fluorescence, 60 min; hit rate 0.15% among 340,000; Endoplasmic reticulum aminopeptidase 1 (Homo sapiens), Q9NZ08; inhibition, % at 10.7 µM;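 active = mean replicate inhibition of at least 30%, or all replicates individually reaching that 30% level; inactive = mean below 30% and not every replicate reaching it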
Target sequence (Q9NZ08 whole entry, looked up): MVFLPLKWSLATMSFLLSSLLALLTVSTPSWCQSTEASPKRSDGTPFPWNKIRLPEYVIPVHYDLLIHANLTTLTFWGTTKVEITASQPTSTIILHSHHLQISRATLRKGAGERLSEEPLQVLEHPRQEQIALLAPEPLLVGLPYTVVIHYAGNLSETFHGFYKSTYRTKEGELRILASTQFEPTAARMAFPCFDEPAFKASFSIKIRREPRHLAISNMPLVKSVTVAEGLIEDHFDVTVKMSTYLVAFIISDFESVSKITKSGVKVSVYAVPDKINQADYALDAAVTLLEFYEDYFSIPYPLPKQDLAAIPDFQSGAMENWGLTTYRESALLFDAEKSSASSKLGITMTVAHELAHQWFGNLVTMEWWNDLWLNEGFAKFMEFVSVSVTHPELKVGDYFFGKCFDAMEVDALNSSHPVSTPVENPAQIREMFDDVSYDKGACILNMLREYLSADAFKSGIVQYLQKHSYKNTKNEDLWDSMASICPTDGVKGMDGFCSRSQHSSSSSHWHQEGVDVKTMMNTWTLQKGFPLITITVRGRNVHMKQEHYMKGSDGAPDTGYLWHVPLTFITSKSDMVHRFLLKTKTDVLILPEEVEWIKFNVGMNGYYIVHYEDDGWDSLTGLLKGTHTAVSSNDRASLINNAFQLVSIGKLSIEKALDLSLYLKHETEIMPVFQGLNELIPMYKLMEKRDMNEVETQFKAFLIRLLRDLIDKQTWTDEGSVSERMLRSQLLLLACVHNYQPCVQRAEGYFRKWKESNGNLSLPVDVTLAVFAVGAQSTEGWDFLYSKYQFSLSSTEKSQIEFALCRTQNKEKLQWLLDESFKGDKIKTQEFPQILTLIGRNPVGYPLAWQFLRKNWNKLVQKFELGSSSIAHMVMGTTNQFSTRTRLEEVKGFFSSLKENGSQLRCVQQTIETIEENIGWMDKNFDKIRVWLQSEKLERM
DENV2 CPE rescue = inhibitors of DENV2 cytopathic effect, primary screen, cell-based, plate reader, single concentration | DENV2-infected cells, cytopathic effect rescue | CPE inhibition, % at 9.99 µM | hit rate 1.7% among 350,000; in the data active = CPE inhibition above about 20%, passing the limit was not always enough; inconclusive = no clear call, values can overlap the other calls; tested in BHK-21 cells
Hits are given with their value; - = inactive; ? = inconclusive; . = no result shown; + = active, no number; ! = a repeat was not active. Compounds with a hit are over-represented: about 3.2% of the library has one in this group of screens.

SMILES	PGC1a acetyl inh	INS-1E GSIS act	Ecoli rRNA inh	CaV13 ICDI inh	ERAP1 HTS inh	DENV2 CPE rescue
CC(=O)Nc1cccc(C(=O)OCC(=O)NC(=O)NC2CCCC2)c1	-	-	-	-	-	-
O=C(N/N=C/C=C/c1ccccc1[N+](=O)[O-])c1cc(-c2ccccc2)n[nH]1	.	-	-34.3	-	-	-
Cc1cccc(C(=O)Nc2cccc(C(=O)Nc3cc(C)ccn3)c2)c1	-	.	.	.	.	.
CN1[C@@H]2c3ccc(-c4ccccc4)c(=O)n3C[C@H]1[C@H](CO)[C@H]2C(=O)N1CCC(Cc2ccccc2)CC1	.	-	-	.	-	-
C=CC[C@]12C=C(OC)C(=O)C(OC)=C1O[C@@H](c1ccc3c(c1)OCO3)[C@H]2C	-	-	-	.	-	30
COc1cccc(NC(=O)N2C[C@H](O)COC[C@H]3O[C@H](CC(=O)NC4CCC4)CC[C@@H]32)c1	-	-	-	.	-	-
CCOc1ccc2nc(NCCNC(=O)Nc3ccccc3)c(C#N)cc2c1	64.2	200.2	.	-	.	.
CCC(=O)N1[C@H](C#N)[C@H](c2ccccc2-c2cccc(C)c2)[C@@H]1CO	-	-	-	.	-	24
CCCNC(=O)N[C@H]1CC[C@@H](CCn2cc(-c3cccc(F)c3)nn2)O[C@@H]1CO	-	-	-	-	-	-
Cc1ccc(-n2c(SCC(=O)Nc3nccs3)nc3c(c2=O)SCC3)cc1	-	82.4	.	-	.	.
Cc1n[nH]c(C)c1Sc1ccccc1N=Cc1cc(Cl)cc([N+](=O)[O-])c1O	-	.	.	.	.	.
C[C@H]1CN([C@@H](C)CO)C(=O)c2ccccc2-c2ccccc2CO[C@@H]1CN(C)Cc1ccc(Cl)c(Cl)c1	-	42	-	.	-	-
COc1ccc2nc3ccccc3[n+]([O-])c2c1	.	-	-	-	-	-
COc1ccc2c3c([nH]c2c1)[C@@H](CO)N(C(=O)c1ccncc1)CC31CN(C(=O)CC2CC2)C1	-	-	-	.	.	-
Cn1sc2ccccc2c1=O	.	-	-	-	-	-
C[C@H](CO)N1C[C@H](C)[C@@H](CN(C)C)OCCCC[C@H](C)Oc2ccc(NS(=O)(=O)c3ccccc3)cc2C1=O	-	-	-	.	.	.
Cc1noc(C)c1S(=O)(=O)Nc1ccc2c(c1)C(=O)N([C@@H](C)CO)C[C@@H](C)[C@@H](CN(C)C(=O)Nc1ccc(F)cc1)O2	-	-	-	.	.	.
COc1ccc(CN(C)C[C@H]2OCCCC[C@H](C)Oc3ccc(NS(=O)(=O)c4cn(C)cn4)cc3C(=O)N([C@H](C)CO)C[C@@H]2C)cc1	-	-	-	.	-	-
O=C(CSc1nc(=O)n2ccccc2n1)N1CCCc2ccccc21	-	-	-	-	-	67.6
Cc1nc2ccc(C(=O)Nc3cccc(NS(C)(=O)=O)c3)cn2c1N(C)C(=O)CCc1ccccc1	.	-	-	-	-	-
Cc1noc(C)c1S(=O)(=O)N(C)C[C@H]1OCCCC[C@H](C)Oc2ccc(NC(=O)Cc3ccccc3)cc2C(=O)N([C@@H](C)CO)C[C@H]1C	-	-	-	.	-	-
O=C(CC1CC1)N[C@H]1C[C@@H]2O[C@H](CO)CC[C@@H]2O[C@@H]1CCc1ccc(C#Cc2ccccc2)cc1	-	.	.	.	-	28
CCCCCCCC(=O)Nc1cc(C(=O)NCc2ccc(C)cc2)ccc1N1CCC2(CC1)CC(c1ccccc1)=NO2	-	-	-	-	-	27
Cc1ccc(C2C(C(=O)c3cccs3)=C(O)C(=O)N2c2cccc(C)n2)cc1 (stereo not given)	.	-	-15	-	-	-
COc1ccc(C(=O)Nc2ccccc2C(=O)O)cc1NC(=O)C(c1ccccc1)c1ccccc1	.	.	-36	-	-	-
SMILES	PGC1a acetyl inh	INS-1E GSIS act	Ecoli rRNA inh	CaV13 ICDI inh	ERAP1 HTS inh	DENV2 CPE rescue
COc1ccc(C(=O)Nc2ccccc2C(=O)O)cc1Cl	.	-	-	-	-	-
O=C(OCn1ncc(Br)c(Br)c1=O)c1ccccc1Cl	-	115.4	-20.1	.	-	.
C[C@H](CO)N1C[C@H](C)[C@H](CN(C)C(=O)Nc2ccc3c(c2)OCO3)Oc2ccc(NC(=O)Cn3cnnn3)cc2CC1=O	-	-	-	.	-	41.7
CCOC(=O)c1cc(-c2ccc(/C=N\n3cnnc3)o2)ccc1Cl	-	.	.	.	.	.
COc1ccc(-c2ccc(C3[C@H]4CNC[C@@H]3N4C(=O)Nc3ccc4c(c3)OCO4)cc2)cc1 (stereo not given in full)	.	-	-	.	-	25!
Cn1cc(C[C@@H](N)C(=O)O)c2ccccc21	-	.	.	.	-	-
CO[C@H]1CN(C)C(=O)c2cc(NC(=O)C3CC3)ccc2OC[C@H](C)N(C(=O)c2cnccn2)C[C@@H]1C	-	-	-	.	-	-
COc1ccc(COCCN2CCN(S(=O)(=O)c3ccc(C)cc3)CCC2=O)cc1	.	-	-	-	.	79
CCCNC(=O)N1[C@@H](CO)[C@@H](c2ccccc2)[C@@H]1CNC(=O)c1ccccc1	-	-	-	.	-	-
c1ccc(C2CCCN(Cc3nc(CC4CC4)no3)CC2)cc1 (stereo not given)	-	-	-	-	-	-
CCC(=O)N1CCCCN2[C@@H](CO)[C@@H](c3ccc(C#Cc4cccnc4)cc3)[C@@H]2C1	-	-	-	.	-	23
CCCNC(=O)C[C@@H]1CC[C@H]2[C@@H](COC[C@H](O)CN2C(=O)c2cccnc2)O1	-	-	-	.	-	-
COc1cc(/C=C(/C#N)C(=O)NCc2ccccc2)cc(OC)c1OC	-	-	-	-	-	67.3
Cc1noc(C)c1NC(=O)Nc1cccc2c1O[C@H](CN(C)S(=O)(=O)c1ccc(F)cc1)[C@@H](C)CN([C@@H](C)CO)C2=O	-	-	-	.	-	32.5
CCCC#Cc1ccc2c(c1)O[C@@H](CN(C)C(=O)c1ccccc1)[C@H](C)CN([C@@H](C)CO)S2(=O)=O	-	-	-	.	-	-
COc1cc2c(cc1NC(=O)COC(=O)/C=C/c1ccc([N+](=O)[O-])cc1)oc1ccccc12	-	-	-	-	-	-
O=C1C=CC(O)C2(CO)OC12 (stereo not given)	.	-	-	-	-	25
CNC[C@H]1OCc2ccccc2-c2ccccc2C(=O)N([C@H](C)CO)C[C@@H]1C	-	-	-	.	-	-
Cc1cc2c(NC(=O)Nc3ccc(C(C)(C)C)cc3)cccc2nn1	.	-	-33	-	-	-
Cc1ccc(S(=O)(=O)N(C)C[C@@H]2Oc3c(NC(=O)c4ccncc4)cccc3C(=O)N([C@H](C)CO)C[C@H]2C)cc1	-	-	-	.	-	-
O=[N+]([O-])c1ccc(N2CCN(S(=O)(=O)c3ccccc3[N+](=O)[O-])CC2)cc1N1CCc2ccccc2C1	-	-	-	-	-	112.2
CN(C)C(=O)c1ccc(-c2ccc([C@@H]3[C@@H](CO)N(C(=O)C4CCC4)[C@H]3C#N)cc2)cc1	-	-	-	.	-	50
